Screening results: PubChem, National Center for Advancing Translational Sciences (NCATS)
This is a sample that favours compounds with a hit; in the whole collection about 8% have one here.
SARS PLpro yeast-1: inhibitors of SARS-CoV papain-like protease in yeast. S. cerevisiae expressing SARS-CoV PLpro, growth rescue. Potency, µM (series often up to 32.9 µM), for inactives: at the highest dose activity, positive = growth rescue, most hits filed as activators. 330,000 compounds, 0.19% hits. AID 485353; calls by dose curve; also: potency is read from the fitted curve at half-maximal effect; 0% is about no effect; nearly all actives have a fitted effect of over 55% in size
LASV entry inh: blocks Lassa virus binding to or entry into cells | Lassa virus pseudotype entry inhibition, cell reporter | Potency, µM (doses to about 37.9 µM), without a hit: at the top dose activity change, negative = inhibition, hits mostly inhibitors | 300,000 compounds, 1.2% hits; calls by dose curve; tested in HEK293 cells; also: potency is read from the fitted curve at half-maximal effect; % is scaled to controls: 0 for no effect and ±100 for the full control effect; nearly all actives have a fitted effect of over 50% in size
HCMV antiviral: blocks human cytomegalovirus replication | 410,000 compounds, 4.5% hits | activity change, negative = inhibition, % at 57.5 µM | HFF cells, HCMV-luciferase reporter, 72 h; hits give low values; in the data active = activity change below about -60%; inconclusive = no clear call, values can overlap the other calls; inactive = above about -39%; also: % is scaled to controls: 0 for no effect and ±100 for the full control effect
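Inhibition of viral replication was scored as loss of reporter luminescence in HFFs infected with HCMV-luciferase (MOI 1 PFU/cell) for 72 h; compounds tested at 2 doses, normalized to buffer and Salinomycin controls.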
HCV inh: HCV inhibition. Huh7.5.1 HCVcc-Cre infection, luciferase reporter, 44 h. Potency, µM (highest dose often 41.8 µM), without a hit: top-dose activity change, negative = inhibition, most hits filed as inhibitors. 340,000 compounds, 3.4% hits. AID 651820; active = well fitted inhibition curve with a large enough effect; inconclusive = small, poorly fitted or top-dose-only effect, or another doubt; inactive = no such curve, though single readings can be large or run the other way; also: potency is read from the fitted curve at half-maximal effect; % is scaled to controls: 0 for no effect and ±100 for the full control effect
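Infectious HCVcc-Cre (~0.5 moi) was added to cells just after compound, with cells seeded 4 h earlier at 1,000 per well. Luciferase activity after 44 h culture reported infection; substrate was incubated 15 min at room temperature before reading.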
FMDV antiviral: foot and mouth disease virus antiviral activity; FMDV antiviral cell-based qHTS; Potency, µM (series often up to 57.9 µM), for the others: top-dose activity change, negative = inhibition, actives largely listed as inhibitors; 410,000 compounds, 1.2% hits; AID 1159524; calls by dose curve; tested in HEK293T cells; also: read-out not given here; potency is read from the fitted curve at half-maximal effect; % is scaled to controls: 0 for no effect and ±100 for the full control effect; nearly all actives have a fitted effect of over 45% in size
Marburg entry inh: inhibitors of Marburg virus binding or cell entry. Marburg virus pseudotyped entry inhibition, cell reporter. Potency, µM (series often up to 37.8 µM), inactives show at the top dose activity change, negative = inhibition, actives largely listed as inhibitors. 300,000 compounds, 1.8% hits. AID 540276; calls by dose curve; tested in HEK293 cells; also: potency is read from the fitted curve at half-maximal effect; % is scaled to controls: 0 for no effect and ±100 for the full control effect
SARS PLpro yeast-2: Rescues yeast growth by inhibiting SARS-CoV PLpro | 1,000 compounds, 19% hits | yeast expressing SARS-CoV PLpro, growth phenotype rescue | shares compounds with SARS PLpro yeast-1 | calls only; call rule not given here
* marks the source's active call; other numbers are inactive results; i = inactive; ? = inconclusive; nt = no result shown; + = active, no number; [ ] = remark or other dose.

SMILES | SARS PLpro yeast-1 | LASV entry inh | HCMV antiviral | HCV inh | FMDV antiviral | Marburg entry inh | SARS PLpro yeast-2
Cc1[nH]nc(Nc2ccccc2)c1[N+](=O)[O-] | 0.1% | ? | 62.6 | 2.1% | 23.6% | 13.3% | nt
CCCCCCOC(=O)C(C#N)c1nc2ccccc2nc1N1CCN(C)CC1 (centres undefined) | ? | ? | -15.7 | ? | -26.7% | ? | i
CC(C)(C)OC(=O)C[C@H]1C/C=C\C[C@@H](CC(=O)N[C@@H](CO)Cc2ccccc2)C(=O)NC[C@H](c2ccccc2)OC1=O | 3.55µM* | nt | -5.3 | 10.1% | -25.7% | nt | i
Cc1cccc(NC(=S)NCC2CCCO2)c1 (centres undefined) | ? | -8.5% | 17.1 | 5.5% | 33.1% | ? | i
COCCCNC(=O)c1c(NC(=O)C2COc3ccccc3O2)sc2c1CCCC2 (centres undefined) | ? | -14.6% | -14.4 | ? | -18.6% | 13.6% | i
CC(C)(CNC(=O)c1sc2cc(F)ccc2c1Cl)N1CCOCC1 | ? | 13.4% | ? | 11.2µM* | -5.0% | 5.1% | i
COc1ccccc1N1CCN(c2nc3ccccc3n3cnnc23)CC1 | nt | nt | -16.5 | nt | -8.9% | 0.1%[46.1 µM] | nt
O=S(=O)(c1ccccc1)C1(S(=O)(=O)c2ccccc2)CCCC1 | 1.6% | ? | 10.2 | -16.8% | 2.0% | 11.8% | nt
COc1cccc(CNc2ccc(S(N)(=O)=O)cc2)c1OC | ? | 13.5% | -6.1 | -4.3% | -3.2% | -2.9% | i
Cc1ccc2c(c1)c(=O)c1ccccc1n2CCCC(=O)Nc1ccc(F)cc1F | nt | 3.1%[46.1 µM] | 3.6 | nt | -10.5% | nt | nt
CCN(c1cccc(C)c1)S(=O)(=O)c1cccc(C(=O)O)c1 | ? | -1.6% | 26.1 | 9.7% | 26.5% | -5.0% | i
CCC(C)C(=O)Nc1nccs1 (centres undefined) | 10µM* | 8.8% | -9.6 | 0.8% | -18.3% | -1.1%[46.1 µM] | i
COc1ccc(Cl)cc1C(=O)NCC(c1ccc(N(C)C)cc1)N1CCCC1 (centres undefined) | nt | -5.2%[46.1 µM] | 4.2 | nt | -22.5% | nt | nt
CCNC(=O)CC1C(=O)N(c2ccc(F)cc2)C(=O)N1Cc1ccc(OC)c(OC)c1 (centres undefined) | nt | 7.9%[46.1 µM] | 9.6 | nt | 0.0% | -22.5%[46.1 µM] | nt
CCOC(=O)N1CCN(CC(O)COCc2ccccc2)CC1 (centres undefined) | ? | 12.8% | 96.0 | 5.0% | -7.7% | 3.2% | i
CCc1ccc(-c2cn3c(n2)sc2cc(C(=O)NCCc4ccc(OC)cc4OC)ccc23)cc1 | nt | -14.1%[46.1 µM] | nt | nt | 1.3% | nt | nt
Cc1c(C(=O)N2CCN(S(=O)(=O)c3ccc(F)cc3)CC2)oc2ccccc12 | ? | 2.6% | -31.5 | -7.7% | -11.7% | -19.4% | i
O=C(Cn1nc2ccccc2n1)N1CCOc2ccc(CN3CCc4sccc4C3)cc2C1 | nt | nt | nt | nt | -3.2% | nt | nt
Cc1cc(C)cc(NC2=CC(c3cccc(F)c3)N(c3cc(C)cc(C)c3)C2=O)c1 (centres undefined) | nt | -0.5%[46.1 µM] | -7.0 | nt | 0.0% | -1.7%[46.1 µM] | nt
COc1nc(Nc2ccc(C(C)C)cc2)nc(OC)n1 | ? | ? | -15.6 | ? | 9.2% | -9.6% | i
Cc1cccc(CNC(=O)c2cnn(-c3nccc(-c4cc5ccccc5o4)n3)c2C2CC2)n1 | nt | nt | nt | nt | -22.2% | nt | nt
COc1cc2[nH]c3c(=O)n(CCN4CCCCC4)cnc3c2cc1OC | ? | ? | 14.1 | ? | 20.1% | ? | i
CNC(=O)Oc1ccc2ncccc2c1 | 14.1µM* | 8.7% | -23.4 | 3.9% | -14.6% | 9.9% | +
COc1ccc(N(CC(=O)Nc2nccs2)S(=O)(=O)c2c(C)nn(C)c2C)cc1 | ? | nt | -23.0 | -2.1% | -2.4% | nt | i
CCN(CC)S(=O)(=O)c1cc(C(=O)Nc2cccnc2)ccc1Cl | 5.2% | 15.1% | -21.3 | ? | ? | 4.3% | nt
SMILES | SARS PLpro yeast-1 | LASV entry inh | HCMV antiviral | HCV inh | FMDV antiviral | Marburg entry inh | SARS PLpro yeast-2
O=C1C=CC(=O)N1Nc1ccc(Br)cc1 | ? | 28.5% | -11.2 | 1.7% | 10.0% | 3.2% | i
O=C(OCC(=O)N1CCN(c2ccccc2)CC1)c1cccc(Cl)c1 | ? | -15.6% | 2.6 | 3.3% | 4.4% | 1.3% | i
CCCOc1ccc(C2c3c(-c4ccccc4O)n[nH]c3C(=O)N2CCCOCC)cc1OCC (centres undefined) | nt | ? | -2.6 | nt | -11.1% | ? | nt
N#Cc1ccc(Oc2ccc(-c3cnc4ccccc4n3)cc2)cc1C#N | 2µM* | 2.5% | -0.5 | ? | ? | ? | +
CC(C)NC(=S)N/N=C/c1ccc2c(c1)OCCO2 | 15.8µM* | 2.0% | -67.2* | 25.2% | 27.7% | ? | +
Clc1ccc(CNC23CN4CN(CN(C4)C2)C3)c(Cl)c1 | ? | 22.2% | -28.6 | 4.4% | -20.4% | 13.0% | i
O=c1oc(-c2ccc(C(F)(F)F)cc2)nn1Cc1cc(Cl)ccc1O | nt | nt | nt | nt | -7.3% | nt | nt
Cc1cccc(C)c1NC(=O)CN(C)C(=O)c1ccccc1SCC(=O)N1CCCC1 | 14.1µM* | 0.1% | -7.1 | -26.6% | -8.8% | -29.9% | i
COc1cc(C=NCc2ccccc2)ccc1O | nt | nt | 13.6 | nt | -8.3% | nt | nt
Cc1ccc(CNC(=O)/C=C/c2ccc(Br)o2)cc1 | nt | ? | -33.6 | -22.6% | 8.5% | 10.4% | i
CCN(CC)c1ccc(/C=N/Nc2nc3ccccc3[nH]2)c(O)c1 | 10µM* | 6.31µM* | -98.2* | 5.62µM* | -26.0% | 3.98µM* | +
CCCn1c(Cc2ccccc2)n[nH]c1=S | -3.5% | 18.3% | 47.0 | 6.2% | 9.8% | -1.6% | nt
Cc1cc2c(c(-c3ccc(Cl)cc3)c1)OC(CNC(=O)Cc1c(C)noc1C)C2 (centres undefined) | nt | nt | nt | nt | -12.6% | nt | nt
CCOC(=O)c1[nH]cnc1C(=O)N1CCN(C(=O)OC(C)(C)C)CC1 | ? | nt | 0.8 | 3.9% | -1.6% | nt | ?
COc1ccc(C(=O)NCC(=O)OCC(=O)NCCC2=CCCCC2)cc1 | -0.7% | -5.5% | ? | 21.9% | -18.5% | 28.2% | nt
COc1ccc2c(c1)cc1c(=O)n(CC(=O)NCc3ccco3)nc(C)n12 | nt | nt | 1.1 | nt | 7.2% | ? | nt
Cc1ccccc1NC(=O)c1cc2sccc2n1Cc1ccc(F)cc1 | nt | 3.1%[46.1 µM] | -13.9 | nt | 2.0% | ? | nt
COc1cccc(NC(=O)C2(C)CCN2Cc2ccc(OC)c3ccccc23)c1 (centres undefined) | nt | nt | 5.0 | nt | 0.0% | nt | nt
Cc1cc(C)cc(C(=O)N(c2ccccn2)C(C)c2ccco2)c1 (centres undefined) | ? | -5.2% | 8.5 | -13.2% | 30.7% | -17.2% | i
